From PubChem BioAssay AID1159580 (chemical genetic matrix, 2015)
In all, about 5,500 compounds went through this assay and about 2,000 (36%) were called active. Not shown: some 18% with an inconclusive outcome. No stated cut-off is given here; in the data, active means normalized growth mostly below about 0.91 (no sharp cut-off); inconclusive means no clear call, values can overlap the other calls; inactive means mostly above about 0.92. The list shows a part of the results.

Experiment: chemical genetic growth profiling, strain panel (AID 1159580);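 further: tested at 20 µM; growth read once vehicle control cultures reached saturation at 30 °C; 1 = growth at the plate median or of vehicle wells; lower values mean less growth of the strain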
Conditions: S. cerevisiae deletion strains, growth OD

Measured: normalized growth

COC(=O)c1c(OC)cc2c(c1C)Oc1c(Cl)c(OC(C)=O)c(Cl)c(C)c1C(=O)O2
inactive: locus YAL021C, strain ccr4, active compounds read low 1.02 | locus YAL026C, strain drs2, active compounds read low 1 | locus YAL030W, strain snc1, active compounds read low 0.994 | locus YBL061C, strain skt5, active compounds read low 0.977 | locus YBR009C, strain hhf1, active compounds read low 1.02 | locus YBR021W, strain FUR4, active compounds read low 1.03 | locus YBR023C, strain chs3, active compounds read low 0.978 | locus YBR171W, strain sec66, active compounds read low 1 | locus YBR229C, strain ROT2, active compounds read low 0.989 | locus YBR231C, strain swc5, active compounds read low 0.987 | locus YBR279W, strain paf1, active compounds read low 0.982 | locus YCL011C, strain gbp2, active compounds read low 1.02 | locus YCL016C, strain dcc1, active compounds read low 0.99 | locus YCL029C, strain bik1, active compounds read low 1.01 | locus YCL061C, strain MRC1, active compounds read low 1.01 | locus YCL069W, strain vba3, active compounds read low 0.998 | locus YCR088W, strain abp1, active compounds read low 0.988 | locus YDL005C, strain med2, active compounds read low 1 | locus YDL035C, strain GPR1, active compounds read low 1.01 | locus YDL040C, strain nat1, active compounds read low 0.955 | locus YDL074C, strain BRE1, active compounds read low 1.05 | locus YDL101C, strain DUN1, active compounds read low 1.01 | locus YDL134C, strain PPH21, active compounds read low 1.02 | locus YDL185W, strain tfp1, active compounds read low 1.01 | locus YDL192W, strain arf1, active compounds read low 1.01 | locus YDR001C, strain nth1, active compounds read low 0.992 | locus YDR069C, strain doa4, active compounds read low 0.998 | locus YDR101C, strain arx1, active compounds read low 1.01 | locus YDR137W, strain rgp1, active compounds read low 0.947 | locus YDR159W, strain sac3, active compounds read low 0.948 | locus YDR162C, strain NBP2, active compounds read low 1.03 | locus YDR195W, strain ref2 1.03 | locus YDR297W, strain sur2, active compounds read low 1 | locus YDR318W, strain mcm21, active compounds read low 1 | locus YDR334W, strain swr1, active compounds read low 0.99 | locus YDR335W, strain msn5, active compounds read low 1 | locus YDR388W, active compounds read low 1.01 | locus YDR392W, strain spt3, active compounds read low 0.866 | locus YDR502C, strain sam2, active compounds read low 1 | locus YEL003W, strain gim4, active compounds read low 1 | locus YEL037C, strain rad23, active compounds read low 0.984 | locus YEL061C, strain CIN8 (second series), active compounds read low 0.979 | locus YEL061C, strain CIN8, active compounds read low 0.999 | locus YER015W, strain faa2, active compounds read low 1.01 | locus YER016W, strain bim1, active compounds read low 0.971 | locus YER110C, active compounds read low 1.02 | locus YER111C, strain swi4, active compounds read low 0.985 | locus YER155C, strain BEM2 (second series), active compounds read low 1.01 | locus YER155C, strain BEM2, active compounds read low 0.992 | locus YER167W, strain BCK2, active compounds read low 1.02 | locus YFR010W, strain ubp6, active compounds read low 0.975 | locus YGL078C, strain dbp3, active compounds read low 1.01 | locus YGL086W, strain mad1, active compounds read low 1.02 | locus YGL167C, strain pmr1, active compounds read low 0.942 | locus YGL173C, strain kem1, active compounds read low 0.983 | locus YGL227W, strain vid30, active compounds read low 1 | locus YGL240W, strain doc1, active compounds read low 0.964 | locus YGL248W, strain PDE1, active compounds read low 1.01 | locus YGL253W, strain hxk2, active compounds read low 0.977 | locus YGR078C, strain PAC10, active compounds read low 1.01 | locus YGR135W, strain pre9, active compounds read low 1.01 | locus YGR252W, strain gcn5, active compounds read low 1.11 | locus YHR013C, strain ard1, active compounds read low 0.966 | locus YHR027C, strain rpn1, active compounds read low 1 | locus YHR030C, strain SLT2, active compounds read low 1 | locus YHR079C, strain IRE1 (second series), active compounds read low 0.997 | locus YHR094C, strain hxt1, active compounds read low 1.01 | locus YHR129C, strain ARP1, active compounds read low 1 | locus YHR142W, strain chs7, active compounds read low 0.985 | locus YHR200W, strain rpn10, active compounds read low 1.02 | locus YIL066C, strain RNR3, active compounds read low 1.03 | locus YIL073C, strain SPO22, active compounds read low 1.09 | locus YIL125W, strain kgd1, active compounds read low 1.02 | locus YIR030C, strain dcg1, active compounds read low 0.998 | locus YJL092W, strain hpr5, active compounds read low 0.992 | locus YJL095W, strain BCK1 (second series), active compounds read low 0.975 | locus YJL095W, strain BCK1, active compounds read low 1.02 | locus YJL115W, strain asf1, active compounds read low 0.996 | locus YJL129C, strain trk1, active compounds read low 1.01 | locus YJL134W, strain LCB3, active compounds read low 0.998 | locus YJL154C, strain vps35, active compounds read low 0.972 | locus YJL164C, strain tpk1, active compounds read low 1.01 | locus YJL166W, strain qcr8, active compounds read low 1.01 | locus YJL168C, strain set2, active compounds read low 0.996 | locus YJL187C, strain SWE1 (second series), active compounds read low 1.02 | locus YJL187C, strain SWE1, active compounds read low 0.975 | locus YJR043C, strain POL32, active compounds read low 1.04 | locus YKL009W, strain mrt4, active compounds read low 1.01 | locus YKL068W, active compounds read low 0.988 | locus YKL085W, strain MDH1 (second series), active compounds read low 1 | locus YKL085W, strain MDH1, active compounds read low 1 | locus YKL160W, strain elf1, active compounds read low 0.982 | locus YKL190W, strain CNB1, active compounds read low 1.01 | locus YKR001C, strain vps1, active compounds read low 1.04 | locus YKR026C, strain gcn3, active compounds read low 0.996 | locus YKR091W, strain srl3, active compounds read low 0.989 | locus YLL001W, strain dnm1, active compounds read low 0.992 | locus YLL026W, active compounds read low 1 | locus YLL041C, strain sdh2, active compounds read low 0.988 | locus YLR027C, strain aat2, active compounds read low 0.986 | locus YLR039C, strain RIC1, active compounds read low 1.02 | locus YLR058C, strain SHM2, active compounds read low 1 | locus YLR102C, strain apc9, active compounds read low 1.01 | locus YLR221C, strain rsa3, active compounds read low 1.01 | locus YLR258W, strain gsy2, active compounds read low 0.998 | locus YLR262C, strain YPT6 (second series), active compounds read low 0.979 | locus YLR262C, strain YPT6, active compounds read low 1.03 | locus YLR268W, strain sec22, active compounds read low 1.02 | locus YLR320W, strain mms22, active compounds read low 0.946 | locus YLR330W, strain CHS5, active compounds read low 0.998 | locus YLR342W, strain FKS1 (second series), active compounds read low 1.05 | locus YLR342W, strain FKS1, active compounds read low 0.978 | locus YLR357W, strain rsc2, active compounds read low 1.02 | locus YLR370C, strain arc18, active compounds read low 0.973 | locus YLR371W, strain rom2, active compounds read low 1.01 | locus YLR384C, strain iki3, active compounds read low 0.961 | locus YLR418C, strain cdc73, active compounds read low 1.07 | locus YML016C, strain PPZ1, active compounds read low 1 | locus YML032C, strain rad52, active compounds read low 1.02 | locus YML120C, strain ndi1, active compounds read low 1.01 | locus YML124C, strain tub3, active compounds read low 1.03 | locus YMR058W, strain fet3, active compounds read low 0.988 | locus YMR078C, strain ctf18, active compounds read low 1.01 | locus YMR125W, strain sto1, active compounds read low 0.997 | locus YMR129W, active compounds read low 0.999 | locus YMR205C, strain PFK2, active compounds read low 0.981 | locus YMR223W, strain ubp8, active compounds read low 1 | locus YMR231W, strain pep5, active compounds read low 0.974 | locus YMR263W, strain SAP30, active compounds read low 1.02 | locus YMR307W, strain GAS1, active compounds read low 1.03 | locus YNL067W, strain RPL9B, active compounds read low 1.02 | locus YNL071W, strain lat1, active compounds read low 0.997 | locus YNL209W, strain ssb2, active compounds read low 1.01 | locus YNL233W, strain BNI4, active compounds read low 1.03 | locus YNL248C, strain rpa49, active compounds read low 0.995 | locus YNL250W, strain rad50, active compounds read low 1.02 | locus YNL271C, strain bni1, active compounds read low 1.02 | locus YNL298W, strain CLA4, active compounds read low 1.03 | locus YNL307C, strain MCK1, active compounds read low 1 | locus YNL322C, strain KRE1 (second series), active compounds read low 1.02 | locus YNR049C, strain mso1, active compounds read low 0.982 | locus YNR052C, strain pop2, active compounds read low 1.01 | locus YOL006C, strain TOP1, active compounds read low 1.29 | locus YOL012C, strain htz1 1.01 | locus YOL147C, strain pex11, active compounds read low 0.999 | locus YOR001W, strain rrp6, active compounds read low 0.988 | locus YOR061W, strain CKA2, active compounds read low 1 | locus YOR069W, strain VPS5, active compounds read low 1.01 | locus YOR070C, strain gyp1, active compounds read low 0.974 | locus YOR080W, strain dia2, active compounds read low 0.977 | locus YOR083W, strain WHI5, active compounds read low 1.03 | locus YOR106W, strain vam3, active compounds read low 1.03 | locus YOR136W, strain idh2, active compounds read low 1.04 | locus YOR144C, strain elg1, active compounds read low 1 | locus YOR184W, strain ser1, active compounds read low 0.995 | locus YOR265W, strain rbl2, active compounds read low 0.981 | locus YOR270C, strain vph1, active compounds read low 0.96 | locus YOR290C, strain snf2, active compounds read low 0.999 | locus YOR316C, strain cot1, active compounds read low 1 | locus YPL051W, strain arl3, active compounds read low 0.976 | locus YPL055C, strain LGE1, active compounds read low 1.07 | locus YPL078C, strain atp4, active compounds read low 0.996 | locus YPL106C, strain sse1, active compounds read low 1.07 | locus YPL240C, strain hsp82, active compounds read low 1 | locus YPR119W, strain clb2, active compounds read low 1 | locus YPR141C, strain kar3, active compounds read low 1.01 | locus YPR163C, strain tif3, active compounds read low 1.02 | locus YPR167C, strain met16, active compounds read low 0.992 | strain wtn01, active compounds read low 1.03
